Source: PubChem BioAssay
Many of the other results were omitted from the sample, so hits are more common in it than they were.
PD-1 reversal – reversal of PD-1 mediated T-cell inhibition. activation, % (no concentration beside the values). primary human CD4 T cells, PD-L1 beads, CellTiter-Glo 96 h. 29,000 tested, under 10 active. AID 2316; call rule not given here;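 also: 0% = median vehicle wells and 100% = positive control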
STK33 kin inh – inhibitors of human STK33 kinase; inhibition, % at 12.5 µM; ADP-Glo luminescence, MBP substrate; Q9BYT3; 27,000 tested, 0.44% active; AID 2322; in the data active = inhibition above about 20%; inconclusive = no clear call, values can overlap the other calls
Target sequence (Q9BYT3 whole entry, looked up): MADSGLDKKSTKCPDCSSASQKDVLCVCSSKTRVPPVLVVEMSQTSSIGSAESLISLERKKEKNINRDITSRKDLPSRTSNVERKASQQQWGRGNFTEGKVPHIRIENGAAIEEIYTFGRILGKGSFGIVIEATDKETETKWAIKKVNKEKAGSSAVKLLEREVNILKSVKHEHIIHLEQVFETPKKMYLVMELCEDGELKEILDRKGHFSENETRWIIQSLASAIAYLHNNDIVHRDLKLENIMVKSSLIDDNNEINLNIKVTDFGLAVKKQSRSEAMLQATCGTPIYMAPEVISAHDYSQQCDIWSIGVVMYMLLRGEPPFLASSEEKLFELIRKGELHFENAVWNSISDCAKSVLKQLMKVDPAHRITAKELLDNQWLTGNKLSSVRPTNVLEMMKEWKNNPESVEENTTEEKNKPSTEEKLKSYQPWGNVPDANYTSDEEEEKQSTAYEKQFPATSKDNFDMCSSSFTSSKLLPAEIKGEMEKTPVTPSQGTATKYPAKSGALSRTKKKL
NOMO-1 viab – STK33 inhibitor candidate reducing NOMO-1 cell viability; NOMO-1 AML viability, CellTiter-Glo luminescence, 72 h; inhibition, % (concentration not given with the values); 37,000 tested, 7.5% active; AID 2330; in the data active = inhibition above about 80%; inconclusive = no clear call, values can overlap the other calls
* hit, by the source's call; ? = inconclusive; . = no result shown.

SMILES	PD-1 reversal	STK33 kin inh	NOMO-1 viab
CC(=O)Nc1ccc(NC(=O)c2cccc(C(=O)OC(C)C)n2)cc1	0	.	107*
C[C@H]1CN([C@@H](C)CO)C(=O)c2cccc(NS(=O)(=O)c3ccccc3)c2O[C@@H]1CN(C)C(=O)Nc1ccc(F)cc1	3	.	15
C[C@@H]1CN([C@@H](C)CO)C(=O)c2cc(NS(=O)(=O)c3ccc(F)cc3)ccc2O[C@@H]1CN(C)Cc1ccc(Cl)c(Cl)c1	-3	0	110*
CSC1=N/C(=C\c2ccc(Cl)cc2)C(=O)N1CCOc1ccc(Cl)cc1	3	1	9
Cc1cc(C)c(NC(=O)CSc2nnc(-c3ccccc3Cl)n2C)c(C)c1	1	3	8
C[C@H]1CN([C@@H](C)CO)C(=O)c2cccc(NC(=O)CCCCCC(=O)Nc3ccccc3N)c2O[C@H]1CN(C)Cc1ccc(C(F)(F)F)cc1	0	.	100*
Cc1ccc(S(=O)(=O)Nc2ccc3c(c2)CC(=O)N([C@H](C)CO)C[C@@H](C)[C@@H](CN(C)CC2CCCCC2)O3)cc1	-5	1	97*
CC(C)c1ccc(NCC(O)CSc2ccccc2)cc1 (stereo not given)	-1	.	110*
C[C@@H]1CCCCO[C@@H](CN(C)Cc2ccc(Cl)c(Cl)c2)[C@@H](C)CN([C@H](C)CO)C(=O)c2cc(NC(=O)c3ccccc3)ccc2O1	-6	4	122*
C[C@@H]1O[C@@H](O[C@@H]2CC[C@@]3(C)C(CC[C@]4(C)C3CC=C3[C@@H]5CC(C)(C)CC[C@]5(C(=O)O[C@@H]5O[C@H](CO)[C@@H](O)[C@H](O)[C@H]5O)CC[C@]34C)[C@]2(C)CO)[C@H](O)[C@H](O[C@@H]2OC[C@@H](O)[C@H](O)[C@H]2O)[C@H]1O (stereo not given in full)	1	-1	10
C[C@H](CO)N1C[C@H](C)[C@H](CN(C)Cc2ccccc2)Oc2ccc(NS(=O)(=O)c3ccccc3)cc2C1=O	0	.	-11
C=C1CCC2C(C)(CO)CCCC2(C)C1CC/C(C)=C/C(=O)O (stereo not given)	.	-7	.
C[C@@H]1CN([C@H](C)CO)C(=O)CCCn2cc(nn2)CO[C@@H]1CN(C)C(=O)Nc1cccc(Oc2ccccn2)c1	.	2	.
C[C@@H]1CN([C@H](C)CO)C(=O)c2cccc(NC(=O)c3ccc(-c4nccs4)cc3)c2O[C@H]1CN(C)Cc1ccc(-c2ccccc2)cc1	-2	.	24
C[C@H](CO)N1C[C@H](C)[C@H](CN(C)S(=O)(=O)c2cccs2)Oc2ccc(NC(=O)Nc3ccc(F)cc3)cc2C1=O	-1	.	21
O=C(c1ccc(F)cc1)n1nc(-c2ccc(Cl)cc2)nc1NCc1ccco1	0	-5	104*
C[C@H](CO)N1C[C@H](C)[C@@H](CN(C)Cc2ccc(Oc3ccccc3)cc2)Oc2ccc(NC(=O)CCCCCC(=O)Nc3ccccc3N)cc2C1=O	0	.	28
C[C@H]1CN([C@@H](C)CO)C(=O)Cc2cc(N(C)C)ccc2O[C@@H]1CN(C)C(=O)Nc1ccc(C(F)(F)F)cc1	.	-16	-1
Cc1nc2sc3c(c2c2nnc(SCC(=O)Nc4ccc(Br)cc4)n12)CCCC3	.	1	-13
CC1(C)CC[C@]2(C(=O)O[C@@H]3O[C@H](CO[C@@H]4O[C@H](CO[C@@H]5O[C@H](CO)[C@@H](O)[C@H](O)[C@H]5O)[C@@H](O)[C@H](O)[C@H]4O)[C@@H](O)[C@H](O[C@@H]4O[C@H](CO)[C@@H](O)[C@H](O)[C@H]4O)[C@H]3O)CC[C@]3(C)C(=CCC4[C@@]5(C)CC[C@H](O)[C@@](C)(C(=O)O)C5CC[C@]43C)C2C1 (stereo not given in full)	-1	-3	25
CC(C)[C@H]1C=C(C(=O)NCc2ccccc2)O[C@@H](OCc2ccc(CO)cc2)C1	.	-1	.
C[C@@H]1CCCCO[C@H](CN(C)Cc2ccc(C(=O)O)cc2)[C@@H](C)CN([C@H](C)CO)C(=O)c2cc(NC(=O)Nc3ccc(F)cc3)ccc2O1	1	2	-6
C[C@@H]1CN([C@@H](C)CO)C(=O)c2cccc(NC(=O)Nc3ccc(C(F)(F)F)cc3)c2O[C@@H]1CN(C)CC1CC1	-1	.	56
C[C@@H]1CN([C@@H](C)CO)C(=O)Cc2cc(NC(=O)NC3CCCCC3)ccc2O[C@@H]1CN(C)Cc1ccc(Cl)c(Cl)c1	.	1	111*
COc1ccc(NC(=O)Nc2cccc3c2O[C@H](CN(C)Cc2ccc(C(F)(F)F)cc2)[C@H](C)CN([C@H](C)CO)C3=O)cc1	-3	.	3
SMILES	PD-1 reversal	STK33 kin inh	NOMO-1 viab
O=C(CC1(O)C(=O)N(Cc2ccc(Cl)c(Cl)c2)c2ccccc21)c1cccc([N+](=O)[O-])c1 (stereo not given)	-6	2	108*
C[C@H]1CN([C@@H](C)CO)C(=O)c2cccc(NC(=O)Nc3cccc4ccccc34)c2O[C@@H]1CN(C)C(=O)Nc1ccc(F)cc1	-2	.	23
C[C@H]1CN([C@@H](C)CO)C(=O)c2cccc(NC(=O)Nc3ccc(C(F)(F)F)cc3)c2O[C@H]1CN(C)C(=O)Nc1ccccc1	-8	.	103*
Cc1noc(C)c1NC(=O)Nc1cccc2c1O[C@@H](CN(C)S(=O)(=O)c1ccc(Cl)cc1)[C@@H](C)CN([C@@H](C)CO)C2=O	0	.	-10
Cc1ccc(S(=O)(=O)N(C)C[C@@H]2Oc3c(NS(=O)(=O)c4ccccc4)cccc3C(=O)N([C@H](C)CO)C[C@@H]2C)cc1	1	.	15
Cc1ccc(S(=O)(=O)N(C)C[C@@H]2Oc3ccc(NS(=O)(=O)c4ccccc4)cc3CC(=O)N([C@H](C)CO)C[C@@H]2C)cc1	-1	-6	2
C[C@@H]1CN([C@@H](C)CO)C(=O)c2cccc(NC(=O)C3CCOCC3)c2O[C@H]1CN(C)Cc1ccncc1	2	.	-11
Cc1cccc(C(=O)NCc2n[nH]c(=S)n2-c2ccccc2)c1	1	6	0
COc1cc2c(cc1-c1coc3c4c(ccc3c1=O)OC(C)(C)C=C4)OCO2	-1	-4	87*
C[C@@H]1CN([C@@H](C)CO)C(=O)c2cccc(NC(=O)C3CCCCC3)c2O[C@@H]1CN(C)C(=O)Nc1cccc2ccccc12	.	.	13
C[C@@H]1CN([C@H](C)CO)C(=O)Cc2cc(NC(=O)Cc3cn(C)c4ccccc34)ccc2O[C@H]1CN(C)CC1CCCCC1	1	-4	44
CC(=O)N/C(=C\c1ccc2ccccc2c1)C(=O)O	1	.	0
COC(=O)c1ccc(NC(=O)C(C)N(c2ccc(C)cc2)S(C)(=O)=O)cc1 (stereo not given)	-1	-2	17
